Results filed as inconclusive are left out. Activity calls are given as the source filed them. Unless noted, the call rests on the fitted dose curve.
Columns and labels:
[1] = Nuclear factor erythroid 2-related factor 2/antioxidant responsive element (Nrf2/ARE) small molecule agonists: qHTS cell viability counter screen in human keratinocytes (AID 1919968; active means well fitted curve in the direction sought with a large enough effect in the repeat runs; an effect the other way counts as inactive or inconclusive; further: nearly all actives have a fitted effect of over 55% in size)
Summary of the method: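 Cells of the KeratinoSens line were plated at 1,500 per well and left for 5 h before compound transfer from DMSO stocks. After a 23 h incubation (37 C, 5% CO2), CellTiter-Fluor was added. Signal was taken as fluorescence intensity 1 h later.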

[2] = biological target: Gonadotropin-releasing hormone receptor (Homo sapiens) (UniProt P30968); test: Human gonadotropin-releasing hormone receptor (GnRHR) small molecule agonists, calcium flux assay in GnRHR-HEK293 cells (AID 1920063); further: nearly all actives have a fitted effect of over 35% in size
Summary of the method: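 Compounds dissolved in DMSO are pin-transferred onto dye-loaded GnRHR-HEK293 cells, which were seeded 18 h before at 37 C/5% CO2. Calcium signal is read as fluorescence intensity at 1 s intervals for 3 min.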

[3] = biological target: KiSS-1 receptor (Homo sapiens) (UniProt Q969F8); test: Human kisspeptin (KISS1R) small molecule agonists, calcium flux assay in KISS1R-HEK293 cells (AID 1920064; active means well fitted curve in the direction sought with a large enough effect in the repeat runs; an effect the other way counts as inactive or inconclusive)
Summary of the method: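 Cell line: HEK293, stable human KISS1R. Dye loading 1 h at 37 C after 18 h culture. Read: kinetic fluorescence, 480/540 nm, 3 min at 1 s intervals.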

[4] = G protein-coupled receptor (GPCR) small molecule agonists, calcium flux assay: HEK293 wild type cell line counter screen (AID 1920065)
Summary of the method: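 Tox21 10K compounds, 15 concentrations each in triplicate, pin-transferred in DMSO onto dye-loaded cells; kinetic read at 480/540 nm for 3 min, 1 s intervals.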

[5] = p53 small molecule agonists, cell-based qHTS assay with human liver microsomes: qHTS cell viability counter screen (AID 1963579); further: nearly all actives have a fitted effect of over 45% in size
Summary of the method: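 Metabolically activated exposure: compounds, human liver microsomes and NADPH (0.5 mg/mL final apiece) were added to p53RE-bla cells seeded 5 h earlier, left 16 h at 37 C, and then assessed for viability by CellTiter-Glo luminescence.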

[6] = p53 small molecule agonists, cell-based qHTS assay with rat liver microsomes: qHTS cell viability counter screen (AID 1963580); further: nearly all actives have a fitted effect of over 45% in size
Summary of the method: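 Cytotoxicity counter screen: intracellular ATP read by CellTiter-Glo luminescence in the p53 reporter wells. HCT-116 p53RE-bla cells were treated for 16 h at 37 C alongside rat liver microsomes and NADPH, each 0.5 mg/mL final.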

[7] = p53 small molecule agonists, cell-based qHTS assay: qHTS cell viability counter screen (AID 1963581); further: nearly all actives have a fitted effect of over 45% in size
Summary of the method: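 ATP content measured by luminescence in HCT-116 p53RE-bla cells treated 16 h at 37 C, same wells as the reporter screen.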

[8] = biological target: 5-hydroxytryptamine receptor 2A (Homo sapiens) (UniProt P28223); test: 5-hydroxytryptamine receptor 2A (HTR2A) small molecule agonists, cell-based qHTS assay (AID 1963587); further: nearly all actives have a fitted effect of over 30% in size
Summary of the method: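 Kinetic calcium-flux fluorescence (2 min, 1 sec intervals) after compound addition in agonist mode. HTR2A-CHO cells were cultured 18 h, then dye-loaded 1 h at 37 C.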

[9] = biological target: Muscarinic acetylcholine receptor M1 (Homo sapiens) (UniProt P11229); test: Cholinergic receptor muscarinic 1 (CHRM1) small molecule antagonists, cell-based qHTS assay (AID 1963588); further: nearly all actives have a fitted effect of over 40% in size
Summary of the method: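 Compounds were tested at 15 concentrations in three independent runs. Dye-loaded CHRM1-CHO cells were exposed 5 min at room temperature before stimulation by acetylcholine added at 50nM. Intracellular calcium was read kinetically on FDSS for 3 min.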

[10] = biological target: Muscarinic acetylcholine receptor M1 (Homo sapiens) (UniProt P11229); test: Cholinergic receptor muscarinic 1 (CHRM1) small molecule agonists, cell-based qHTS assay (AID 1963589); further: nearly all actives have a fitted effect of over 35% in size
Summary of the method: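 Homogeneous fluorescence calcium flux, agonist mode. Human M1-expressing CHO cells; compound dosed at 15 concentrations, three independent runs; signal sampled every 1 sec.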

[11] = cAMP Responsive Elements (CRE) small molecule agonists, cell-based qHTS assay (AID 1963590)
Summary of the method: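 HEK 293T cells stably bearing CRE-bla were plated at 2,000 cells per well and rested 18 h. Compounds, positive controls or DMSO were added for 3 h at 37 C. LiveBLAzer B/G substrate was then loaded for 2 h at room temperature.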

[12] = cAMP Responsive Elements (CRE) small molecule antagonists, cell-based qHTS assay (AID 1963591; active means well fitted inhibition curve with a large enough effect in the signal ratio in the repeat runs, not every such curve was filed as active; the % refers to the signal ratio)
Summary of the method: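 First, CRE-bla HEK293T cells settled 18 h at 37 C. Next, compound and 0.25 uM final NKH477 were applied for 3 h. Last, LiveBLAzer B/G substrate was loaded for 2 h at room temperature.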

[13] = biological target: Beta-2 adrenergic receptor (Homo sapiens) (UniProt P07550); test: Adrenergic beta2 receptor (ADRB2) small molecule antagonists, cell-based qHTS assay (AID 1963592); further: nearly all actives have a fitted effect of over 50% in size; further: potency means the concentration at half of the fitted maximal effect; on activity change, negative = inhibition: series mostly up to about 92 µM
Summary of the method: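 Assay format: CHO-ADRB2 cells, 18-20hr seeding at 37C/5% CO2, then compound plus 1nM isoproterenol agonist mix for 0.5hr RT. Homogeneous time-resolved fluorescence cAMP detection after 1hr, expressed as 665/615 nm ratio.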

[14] = biological target: Beta-2 adrenergic receptor (Homo sapiens) (UniProt P07550); test: Adrenergic beta2 receptor (ADRB2) small molecule agonists, cell-based qHTS assay (AID 1963593);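 further: CHO cells stably overexpressing human ADRB2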
Summary of the method: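 CHO cells stably over-expressing ADRB2 were plated overnight at 37C, then dosed with compounds plus a stimulation mix containing 100uM IBMX and 25uM Ro-20-1724 for 0.5hr at room temperature. cAMP was measured by HTRF competition, 1hr.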

[15] = biological target: D(2) dopamine receptor (Homo sapiens) (UniProt P14416); test: Dopamine D2 receptor (DRD2) small molecule agonists, cell-based qHTS assay (AID 1963594); further: nearly all actives have a fitted effect of over 35% in size
Summary of the method: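 cAMP accumulation in DRD2-HEK293 cells measured by HTRF after 1 h detection; compounds added 10 min before NKH477 (200nM […]) forskolin-analogue stimulation, 30 min at room temperature, with Ro20-1724 present at 0.1 mM final.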

[16] = biological target: D(2) dopamine receptor (Homo sapiens) (UniProt P14416); test: Dopamine D2 receptor (DRD2) small molecule antagonists, cell-based qHTS assay (AID 1963595; active means well fitted inhibition curve with a large enough effect in the signal ratio in the repeat runs, with a control signal flat; the % refers to the signal ratio)
Summary of the method: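 HEK293 cells stably expressing DRD2, preincubated with 0.1 mM Ro20-1724 and compounds 10 min, were stimulated with 200 nM NKH477 plus 12 nM quinpirole for 30 min at room temperature; cAMP measured by HTRF (665/620 nm).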

[17] = biological target: 5-hydroxytryptamine receptor 2A (Homo sapiens) (UniProt P28223); test: 5-hydroxytryptamine receptor 2A (HTR2A) small molecule antagonists, cell-based qHTS assay (AID 1963586); further: nearly all actives have a fitted effect of over 45% in size
Summary of the method: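 CHO cells stably expressing human HTR2A were plated for 18 h at 37 C, then loaded with calcium dye for 1 h. Compounds were preincubated 5 min at room temperature before DOI (4 nM solution) was added. Kinetic fluorescence was read for 3 min.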

[18] = p53 small molecule agonists, cell-based qHTS assay (AID 1963582; active means well fitted activation curve with a large enough effect in the signal ratio in the repeat runs, not every such curve was filed as active; the % refers to the signal ratio)
Summary of the method: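 16 h compound exposure (37 C) of p53 response element–bla cells, preceded by 5 h recovery at 37 C/5% CO2; read-out via LiveBLAzer B/G FRET substrate, 2 h RT, fluorescence intensity.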
On the % scale 0 is the no-effect control and ±100 the full control effect.

Chain of D(2) dopamine receptor (Homo sapiens) (P14416 whole entry, looked up): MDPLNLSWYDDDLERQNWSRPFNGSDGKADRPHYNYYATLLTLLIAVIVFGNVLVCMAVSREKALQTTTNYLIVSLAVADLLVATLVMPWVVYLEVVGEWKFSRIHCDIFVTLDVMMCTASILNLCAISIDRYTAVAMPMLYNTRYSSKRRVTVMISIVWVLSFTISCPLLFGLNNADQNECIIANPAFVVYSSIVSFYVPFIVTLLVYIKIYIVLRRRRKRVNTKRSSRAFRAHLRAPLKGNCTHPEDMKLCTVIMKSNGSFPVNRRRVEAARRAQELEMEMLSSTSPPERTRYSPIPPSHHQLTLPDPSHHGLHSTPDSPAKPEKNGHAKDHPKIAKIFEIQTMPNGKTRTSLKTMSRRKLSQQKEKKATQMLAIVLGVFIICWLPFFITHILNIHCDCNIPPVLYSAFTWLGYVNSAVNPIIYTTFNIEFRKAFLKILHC
Chain of Muscarinic acetylcholine receptor M1 (Homo sapiens) (P11229 whole entry, looked up): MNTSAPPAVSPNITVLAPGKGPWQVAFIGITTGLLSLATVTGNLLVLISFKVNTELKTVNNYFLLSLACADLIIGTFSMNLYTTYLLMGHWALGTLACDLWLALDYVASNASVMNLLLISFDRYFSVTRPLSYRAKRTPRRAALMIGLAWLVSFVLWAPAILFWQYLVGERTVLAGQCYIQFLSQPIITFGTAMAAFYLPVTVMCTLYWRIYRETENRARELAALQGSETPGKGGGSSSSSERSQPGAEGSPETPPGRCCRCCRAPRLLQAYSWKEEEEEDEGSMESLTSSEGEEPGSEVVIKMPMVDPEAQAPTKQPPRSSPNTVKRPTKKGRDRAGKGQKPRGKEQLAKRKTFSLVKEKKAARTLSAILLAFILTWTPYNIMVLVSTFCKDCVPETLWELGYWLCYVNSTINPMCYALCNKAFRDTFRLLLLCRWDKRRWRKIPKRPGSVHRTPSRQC
Chain of 5-hydroxytryptamine receptor 2A (Homo sapiens) (P28223 whole entry, looked up): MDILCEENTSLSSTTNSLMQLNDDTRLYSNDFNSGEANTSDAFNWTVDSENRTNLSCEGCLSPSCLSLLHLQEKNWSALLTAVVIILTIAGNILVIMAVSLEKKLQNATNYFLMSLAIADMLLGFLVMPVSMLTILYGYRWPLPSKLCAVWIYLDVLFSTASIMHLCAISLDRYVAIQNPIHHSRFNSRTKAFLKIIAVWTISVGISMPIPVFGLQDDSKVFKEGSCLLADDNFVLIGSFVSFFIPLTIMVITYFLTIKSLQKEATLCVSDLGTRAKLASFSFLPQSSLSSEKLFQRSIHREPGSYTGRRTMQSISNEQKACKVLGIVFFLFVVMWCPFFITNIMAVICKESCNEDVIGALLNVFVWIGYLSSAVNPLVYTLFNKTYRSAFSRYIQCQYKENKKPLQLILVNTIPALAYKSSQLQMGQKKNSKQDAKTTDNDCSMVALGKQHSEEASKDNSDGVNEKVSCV
Chain of Beta-2 adrenergic receptor (Homo sapiens) (P07550 whole entry, looked up): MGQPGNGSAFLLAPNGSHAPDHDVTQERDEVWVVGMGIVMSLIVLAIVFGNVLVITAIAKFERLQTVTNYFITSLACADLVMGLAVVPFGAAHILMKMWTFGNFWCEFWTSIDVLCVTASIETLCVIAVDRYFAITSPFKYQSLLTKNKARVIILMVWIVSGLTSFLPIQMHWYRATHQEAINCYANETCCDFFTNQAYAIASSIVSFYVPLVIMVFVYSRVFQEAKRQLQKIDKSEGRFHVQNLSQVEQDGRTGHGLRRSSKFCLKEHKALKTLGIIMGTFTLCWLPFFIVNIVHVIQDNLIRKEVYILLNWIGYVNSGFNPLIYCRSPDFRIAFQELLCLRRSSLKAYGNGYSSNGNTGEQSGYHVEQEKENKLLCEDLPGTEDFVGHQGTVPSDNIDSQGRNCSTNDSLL
Chain of Gonadotropin-releasing hormone receptor (Homo sapiens) (P30968 whole entry, looked up): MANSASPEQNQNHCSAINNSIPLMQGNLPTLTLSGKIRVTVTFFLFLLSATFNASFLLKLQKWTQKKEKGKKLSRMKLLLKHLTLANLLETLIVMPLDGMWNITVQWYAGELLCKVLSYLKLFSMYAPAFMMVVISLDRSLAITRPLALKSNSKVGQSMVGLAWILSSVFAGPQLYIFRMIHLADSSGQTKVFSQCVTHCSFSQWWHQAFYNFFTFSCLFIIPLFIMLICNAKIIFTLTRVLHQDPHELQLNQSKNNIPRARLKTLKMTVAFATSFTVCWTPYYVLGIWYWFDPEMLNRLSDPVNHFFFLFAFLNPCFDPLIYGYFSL
Chain of KiSS-1 receptor (Homo sapiens) (Q969F8 whole entry, looked up): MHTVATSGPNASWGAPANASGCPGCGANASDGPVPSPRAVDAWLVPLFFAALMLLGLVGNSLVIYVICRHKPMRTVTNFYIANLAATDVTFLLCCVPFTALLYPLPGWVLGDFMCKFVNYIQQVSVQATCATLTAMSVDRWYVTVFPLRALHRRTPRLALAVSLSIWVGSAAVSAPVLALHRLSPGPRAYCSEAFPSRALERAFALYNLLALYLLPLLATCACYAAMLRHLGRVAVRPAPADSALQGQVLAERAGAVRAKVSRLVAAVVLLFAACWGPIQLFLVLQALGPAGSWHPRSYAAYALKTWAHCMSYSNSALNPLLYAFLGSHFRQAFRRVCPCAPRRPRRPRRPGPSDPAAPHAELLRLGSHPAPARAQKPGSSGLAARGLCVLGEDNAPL

O=C(O)c1ccc(S(=O)(=O)O)cc1C(=O)O
inactive: Potency [1] | Potency [2] | Potency [3] | Potency [4] | Potency [5] | Potency [6] | Potency [7] | Potency [8] | Potency [9] | Potency [10] | Potency [11] | Potency [12] | Potency [13] | Potency [14] | Potency [15] | Potency [16]

C=CCCCCCCCCOC(C)=O
inactive: Potency [1] | Potency [2] | Potency [3] | Potency [4] | Potency [5] | Potency [6] | Potency [7] | Potency [17] | Potency [8] | Potency [9] | Potency [10] | Potency [11] | Potency [12] | Potency [15] | Potency [16]

CC(=O)c1ccccc1[N+](=O)[O-]
inactive: Potency [1] | Potency [2] | Potency [3] | Potency [4] | Potency [5] | Potency [6] | Potency [7] | Potency [17] | Potency [8] | Potency [9] | Potency [11] | Potency [13] | Potency [15] | Potency [16]

CCCCCCCCC(=O)OCC(C)OC(=O)CCCCCCCC (stereo unspecified)
inactive: Potency [1] | Potency [2] | Potency [3] | Potency [4] | Potency [5] | Potency [6] | Potency [7] | Potency [17] | Potency [8] | Potency [9] | Potency [10] | Potency [11] | Potency [13] | Potency [15] | Potency [16]

O=C1CCCCC1C1CCCCC1 (stereo unspecified)
inactive: Potency [1] | Potency [2] | Potency [3] | Potency [4] | Potency [5] | Potency [6] | Potency [17] | Potency [8] | Potency [9] | Potency [10] | Potency [11] | Potency [12] | Potency [13] | Potency [15] | Potency [16]

Cc1c(N)cccc1N
inactive: Potency [1] | Potency [2] | Potency [3] | Potency [4] | Potency [5] | Potency [6] | Potency [7] | Potency [17] | Potency [8] | Potency [9] | Potency [10] | Potency [11] | Potency [12] | Potency [15] | Potency [16]

Cc1c(N)c(=O)n(-c2ccccc2)n1C
inactive: Potency [1] | Potency [2] | Potency [3] | Potency [4] | Potency [5] | Potency [6] | Potency [7] | Potency [17] | Potency [9] | Potency [10] | Potency [11] | Potency [13] | Potency [14] | Potency [15] | Potency [16]

Cc1c[nH]c(=S)[nH]c1=O
inactive: Potency [1] | Potency [2] | Potency [3] | Potency [4] | Potency [5] | Potency [6] | Potency [7] | Potency [17] | Potency [8] | Potency [10] | Potency [12] | Potency [13] | Potency [14] | Potency [15] | Potency [16]

N[C@@H](CCC(=O)N[C@@H](CS)C(=O)NCC(=O)O)C(=O)O
inactive: activity change, negative = cytotoxicity [1] 3.9% [at 19 µM] | activity change [2] 2.39% [at 11.8 µM, hits give high values] | activation [3] 0.132% [at 15.8 µM] | activation [4] -1.3% [at 11.8 µM] | activity change, negative = cytotoxicity [5] -1.1% [at 13.5 µM] | activity change, negative = cytotoxicity [6] 0.778% [at 13.5 µM] | activity change, negative = cytotoxicity [7] 13.7% [at 13.5 µM] | activity, negative = inhibition [17] -1.78% [at 12.7 µM] | activation [8] 2.78% [at 15.9 µM] | activity, negative = inhibition [9] 11.9% [at 12.6 µM] | activation [10] -0.288% [at 15.8 µM] | activity change, negative = inhibition [12] -10.5% [at 18.9 µM] | activity change, negative = inhibition [13] -5.33% [at 19 µM] | activation [15] -7.59% [at 19 µM]

CCCC1CCOC(C)S1 (stereo unspecified)
inactive: Potency [1] | Potency [2] | Potency [3] | Potency [4] | Potency [5] | Potency [7] | Potency [17] | Potency [8] | Potency [9] | Potency [10] | Potency [11] | Potency [12] | Potency [14] | Potency [15]

Nc1ccc(F)cc1
inactive: Potency [1] | Potency [2] | Potency [3] | Potency [4] | Potency [5] | Potency [6] | Potency [7] | Potency [17] | Potency [8] | Potency [9] | Potency [10] | Potency [11] | Potency [12] | Potency [13] | Potency [15] | Potency [16]

CC(=O)c1ccc2c(c1)Cc1ccccc1-2
inactive: Potency [1] | Potency [2] | Potency [3] | Potency [4] | Potency [5] | Potency [6] | Potency [17] | Potency [8] | Potency [9] | Potency [10] | Potency [12] | Potency [13] | Potency [15] | Potency [16]

COP(=O)(OC)OC(c1ccc(Cl)cc1)P(=O)(OC)OC (stereo unspecified)
inactive: Potency [1] | Potency [2] | Potency [3] | Potency [4] | Potency [5] | Potency [6] | Potency [7] | Potency [17] | Potency [8] | Potency [9] | Potency [10] | Potency [12] | Potency [13] | Potency [15] | Potency [16]

CCN(CC)C(=O)c1ccc(O)c(OC)c1
inactive: Potency [1] | Potency [2] | Potency [3] | Potency [4] | Potency [5] | Potency [6] | Potency [7] | Potency [9] | Potency [10] | Potency [11] | Potency [13] | Potency [15]

CC(C)C1CCC(C(=O)N[C@H](Cc2ccccc2)C(=O)O)CC1 (stereo partly specified)
inactive: Potency [1] | Potency [2] | Potency [3] | Potency [4] | Potency [5] | Potency [6] | Potency [7] | Potency [11] | Potency [12] | Potency [14] | Potency [15] | Potency [16]

CN1C(=O)c2ccccc2C1=O
inactive: Potency [1] | Potency [2] | Potency [3] | Potency [4] | Potency [5] | Potency [7] | Potency [18] | Potency [17] | Potency [8] | Potency [10] | Potency [11] | Potency [12] | Potency [16]
active: Potency [13] 54.5 µM

CC(C)(C)C1=CC(=O)C=C(C(C)(C)C)C1=O
inactive: Potency [1] | Potency [2] | Potency [3] | Potency [4] | Potency [5] | Potency [6] | Potency [7] | Potency [17] | Potency [8] | Potency [9] | Potency [10] | Potency [11] | Potency [12] | Potency [13] | Potency [16]

From PubChem BioAssay (Tox21)
